Assay outcomes: PubChem, several laboratories
PLK1 kinase inh: human PLK1 kinase inhibitors, primary screen, biochemical, TR-FRET; Serine/threonine-protein kinase PLK1 (Homo sapiens), P53350; recombinant PLK1 kinase, TR-FRET peptide phosphorylation; inhibition, % at 10 µM; 0.53% of 97,000 active; AID 619, 2007;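 active = inhibition of 50% or more in the single-concentration screen; inactive = inhibition below 50%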;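 note: 0% = DMSO max control and 100% = H-89 dihydrochloride min control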
DAT uptake mod: changed hDAT dopamine uptake under cocaine IC80, either direction, primary screen, cocaine antagonist project, cell-based, LLC-PK1 hDAT, [14C]-dopamine uptake, MLSMR; B-score at 10 µM; 1.3% of 110,000 active; Sodium-dependent dopamine transporter (Homo sapiens), Q01959; LLC-PK1 hDAT cells, [14C]-dopamine uptake with cocaine IC80; actives deviate in either direction;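 active = Z score or B-score, a plate-position-corrected score, falls beyond the plate's 99.7% confidence bounds, in either direction; inactive = both scores lie inside the 99.7% bounds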;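 note: scored against the spread of the other compound wells on the same plate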
PTK2B oligo ant: antagonists of Pyk2 self-association, primary screen, Q293 cells, FERM NanoBiT luminescence, HTS; z-score (the deposit names both 25 µM and 10 µM); active compounds read low; 0.83% of 99,000 active; Protein-tyrosine kinase 2-beta (Homo sapiens), Q14289; AID 1347419, 2020;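 active = Z-score of -3 or lower, scaled per plate to the spread of control and sample wells; inactive = z-score above -3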;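 note: negative z-score means lost luminescence so less FERM oligomerization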
Target sequence (Q14289 whole entry, looked up): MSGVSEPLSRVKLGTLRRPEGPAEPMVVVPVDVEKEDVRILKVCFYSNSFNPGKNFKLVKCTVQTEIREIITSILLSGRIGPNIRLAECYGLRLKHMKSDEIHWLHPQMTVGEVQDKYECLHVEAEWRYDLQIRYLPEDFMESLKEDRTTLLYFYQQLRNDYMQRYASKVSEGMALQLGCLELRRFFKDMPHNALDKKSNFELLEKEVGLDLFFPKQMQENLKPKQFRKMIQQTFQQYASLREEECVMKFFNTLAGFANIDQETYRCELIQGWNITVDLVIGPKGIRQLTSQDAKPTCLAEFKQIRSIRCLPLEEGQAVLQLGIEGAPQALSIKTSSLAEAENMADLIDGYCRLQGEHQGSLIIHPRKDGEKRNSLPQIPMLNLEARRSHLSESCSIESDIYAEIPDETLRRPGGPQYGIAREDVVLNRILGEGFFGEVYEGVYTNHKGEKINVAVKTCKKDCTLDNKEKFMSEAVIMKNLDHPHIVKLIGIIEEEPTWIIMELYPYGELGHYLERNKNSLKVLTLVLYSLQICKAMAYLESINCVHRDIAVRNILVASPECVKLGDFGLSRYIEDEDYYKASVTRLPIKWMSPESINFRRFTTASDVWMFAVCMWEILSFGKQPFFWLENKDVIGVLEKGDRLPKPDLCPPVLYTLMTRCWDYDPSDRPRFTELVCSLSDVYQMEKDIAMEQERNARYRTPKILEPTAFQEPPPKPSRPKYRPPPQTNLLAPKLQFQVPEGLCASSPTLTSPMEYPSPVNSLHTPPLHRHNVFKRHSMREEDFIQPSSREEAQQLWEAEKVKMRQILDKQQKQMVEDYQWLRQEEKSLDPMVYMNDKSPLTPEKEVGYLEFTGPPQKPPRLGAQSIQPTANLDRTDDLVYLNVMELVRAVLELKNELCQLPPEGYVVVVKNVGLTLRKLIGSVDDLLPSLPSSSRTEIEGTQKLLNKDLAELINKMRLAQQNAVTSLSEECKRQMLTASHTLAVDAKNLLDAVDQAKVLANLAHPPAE
PLK1 PBD inh: Plk1 polo box domain binding inhibitors, primary screen, biochemical, fluorescence polarization; Serine/threonine-protein kinase PLK1 (Homo sapiens), P53350; Plk1 PBD phosphopeptide binding; inhibition, %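 (tested at about 20 µM)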; 0.13% of 97,000 active; in the data active = inhibition above about 34%, passing the limit was not always enough
SDO1 yeast rescue: growth rescue of sdo1-depleted yeast, primary screen, S. cerevisiae, bone marrow failure model; S. cerevisiae sdo1-depleted JHY4D growth rescue, OD600 30 h; active compounds read high; pdr5 snq2 efflux-pump mutant strain; z-score at 10 µM; 0.21% of 140,000 active;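 active = z-score above 3 at both the 24 hr and the 30 hr optical density reads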;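 note: z-score against mean and SD of all compound wells on the same plate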
Cav32 inh: Cav3.2 calcium influx blockers – cell-based, Fluo-4 calcium fluorescence, FDSS, MLSMR library, primary screen | Cav3.2-expressing cells; active compounds read low | B-score at 10 µM | 4% of 100,000 active;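 active = single-dose well whose peak fluorescence ratio is a statistical outlier from its plate by either plate-standardised score or position-corrected B-score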
* = called active by the depositor; . = not tested or not shown. Shown are actives, neighbours in structure and some others; about 4.7% of the full set was active somewhere.

SMILES | PLK1 kinase inh | DAT uptake mod | PTK2B oligo ant | PLK1 PBD inh | SDO1 yeast rescue | Cav32 inh
COc1ccccc1N=c1scc(-c2ccc3c(c2)NC(=O)CO3)n1CC1CCCO1 (stereo not given) | . | 0.55 | 1.1 | . | -0.22 | -3.9*
COc1ccc(-c2nnc(SCC(=O)Nc3cc(F)ccc3C)o2)cc1 | -14 | -0.5 | . | -29 | -0.74 | -5.6*
COc1ccc(-c2nc(NC(=O)Cn3ccc(C(F)(F)F)n3)sc2C)cc1 | -1 | 1.3 | -0.01 | -10 | -0.83 | -7.6*
CCCCN(C(=O)NC(=O)Nc1ccc(C)cn1)S(C)(=O)=O | . | . | . | . | 0.78 | .
Cc1ccc(C)c(N2CCN(C(=O)CCCn3c(=S)[nH]c4cc5c(cc4c3=O)OCO5)CC2)c1 | -7 | 0.12 | -1.7 | -17 | -0.5 | -8.6*
O=C(N/N=C/c1ccco1)c1cc(-c2ccccc2)n[nH]1 | 1 | 1.1 | -0.22 | 15 | 0.53 | -0.71
CC1(C)CC(O)C(C(O)c2cccc([N+](=O)[O-])c2)C(C)(C)N1 (stereo not given) | . | . | . | . | 0.5 | .
O=C(C1c2ccccc2Oc2ccccc21)N1CCN(c2ccc(Cl)cc2)CC1 | -10 | . | -0.86 | 25 | -1.2 | .
Cn1c(CNc2nc(-c3ccccc3)cs2)nnc1SCC(=O)N1CCc2ccccc21 | -20 | -0.26 | -0.93 | -1 | -0.75 | -4.6*
Cc1cccc(C(=O)N[C@@H]2c3ccccc3C[C@@H]2O)n1 | . | -0.25 | . | . | . | 0.64
CN(CCOc1ccccc1)c1ccc(S(=O)(=O)N2CCCCC2)cn1 | -14 | -0.023 | -1.1 | -31 | -0.74 | -7.6*
Cc1ccccc1NS(=O)(=O)c1cc(C(=O)NCCSC2CCCCC2)ccc1C | -13 | 0.12 | -0.98 | -5 | -0.78 | -4.4*
CCn1c(N2CCN(CC(=O)Nc3cccc(C)c3C)CC2)nc2ccccc21 | -12 | 1.2 | 0.41 | -31 | 0.33 | -0.9
COc1ccc(C=O)cc1COc1ccccc1F | . | . | . | . | -0.12 | .
Cc1nc(C(=O)NC2CCCCC2)sc1C1(C)CC(c2cccnc2)=NO1 (stereo not given) | . | 0.36 | . | . | . | -1.1
Cc1cccc(OCCCSc2nc3ccccc3[nH]2)c1 | -11 | -0.41 | 0.69 | 7 | -1.6 | -8.1*
CCNC(=S)NNC(=O)c1cccs1 | -11 | -0.82 | -0.24 | -24 | 1.5 | 1.1
O=C(c1cc2n(n1)C(C(F)(F)F)CC(c1ccco1)N2)N1CCc2ccccc2C1 (stereo not given) | -15 | 0.89 | -0.77 | -9 | -0.81 | -3.7*
COc1ccc(NC(=S)NNC(=O)C2CC2c2ccc(C)cc2)cc1 (stereo not given) | . | . | . | . | 0 | .
COc1ccc(Cl)cc1NC(=O)CC(C)=O | -9 | 0.011 | 1.1 | 9 | -0.32 | 0.44
O=C(c1ccc(Cl)cc1)N1CCC(O)(CSc2ccccc2)CC1 | -6 | 1 | -0.12 | -17 | -0.71 | .
COc1cccc(NC(=O)N2CCN(c3cccc(C)c3)C(C)C2)c1 (stereo not given) | -8 | 0.31 | -0.3 | 2 | -0.87 | -4.9*
O=C(Nc1ccccc1)N1CCCC(c2nc(-c3ccc(F)cc3)no2)C1 (stereo not given) | -10 | 1.5 | 2.5 | 21 | -0.26 | -5.4*
O=C(NCc1ccc(OC(F)(F)F)cc1)C12CN(Cc3ccccc3)CC1C(c1cccc([N+](=O)[O-])c1)=NO2 (stereo not given) | -11 | 0.38 | . | -18 | 0.09 | -3.8*
O=C(CC(NS(=O)(=O)c1ccc(Cl)cc1)c1ccco1)N1CCc2ccccc21 (stereo not given) | -2 | 0.58 | -0.62 | -9 | -0.81 | -4.3*
SMILES | PLK1 kinase inh | DAT uptake mod | PTK2B oligo ant | PLK1 PBD inh | SDO1 yeast rescue | Cav32 inh
Cc1ccc(N=C2NC(=O)/C(=C\c3ccsc3)S2)c(C)c1 | . | . | -2.4 | . | -1.5 | .
O=C(CC(c1ccccc1)c1ccccc1O)NCc1ccccc1Cl (stereo not given) | . | . | . | . | -0.51 | .
COc1ccc(Nc2nc(N)nc(CN3CCC(Cc4ccccc4)CC3)n2)cc1 | . | 0.22 | . | . | -1.6 | -2.9
CCN(CC)C(=O)c1c2c(nc3ccccc13)-c1ccccc1CC2 | -8 | -0.13 | -1.9 | 11 | -0.77 | -4.9*
Cc1cc(OC(C)C(=O)N/N=C/CC(C)c2ccccc2)ccc1Cl (stereo not given) | -14 | 0.0035 | 3.6 | -12 | 0.2 | -6.5*
CNC(=S)NNC(=O)c1cccn(Cc2ccc(Cl)c(Cl)c2)c1=O | -5 | 0.48 | 0.09 | -5 | -0.13 | -0.35
Cc1cccc(OCC(=O)Nc2ccccc2N2CCN(C(=O)C(C)C)CC2)c1C | -10 | -0.43 | 0.1 | -2 | -1.1 | -4.9*
O=C(CSc1nnc(SCc2cccc3ccccc23)s1)N=Nc1c(O)[nH]c2ccccc12 | . | . | . | . | -0.49 | .
C=CCn1c(CSc2nc3ccccc3s2)nnc1SCC(=O)NCc1cccnc1 | -7 | 0.42 | 0.31 | -15 | -0.63 | 0.79
O=C(Nc1ccccc1)N1CC=C(c2ccc(F)cc2)CC1 | 14 | 0.4 | 0.65 | 3 | -0.83 | -4.6*
O=C(NC1CCCC1)C(c1ccccc1)N(Cc1ccc2c(c1)OCO2)C(=O)Cc1cccs1 (stereo not given) | -11 | 1.4 | -3.1* | -19 | -1.2 | -5.9*
CC1CN(C(=O)C2CC2)C(C)CN1C(=O)C1CC1 (stereo not given) | . | . | -0.57 | . | 0.58 | .
O=C(N/N=C/c1ccccc1OCC(=O)N1CCCC1)C(=O)Nc1ccccc1F | . | . | . | . | 0.66 | .
COc1cc(C(=O)NS(=O)(=O)c2ccccc2C)ccc1Cc1cn(C)c2ccc(NC(=O)OC3CCCC3)cc12 | . | -1.3 | . | . | . | -5.9*
CCc1nnc(NC(=O)c2cc3ccccc3oc2=O)s1 | -7 | -8.9* | 0.58 | -10 | -0.01 | 0.054
O=C(N/N=C/c1ccc(Cl)cc1Cl)Nc1ccccc1 | -5 | 0.17 | 1.8 | 24 | 0.06 | -2.2
CCOc1cc(Cl)c(NC(=O)CC)cc1OCC | . | . | . | . | 1.9 | .
COc1ccc(-c2nc(N)ncc2Oc2ccccc2Br)c(O)c1 | -32 | -0.29 | -2.7 | -13 | -0.37 | .
COc1cc(NC(=O)c2ccnnc2)cc(C(=O)Nc2cccc(C(F)(F)F)c2)c1 | . | 3.3* | . | . | . | 0.088
Cc1ccc2cccc(Oc3cnccn3)c2n1 | -13 | -1.9* | 0.37 | -12 | 0.23 | 0.41
COc1ccccc1NC(=O)N1c2ccc(F)cc2CCC1C (stereo not given) | -9 | -2.3 | 0.17 | -21 | 0.08 | -5.1*
Cc1cccc(NC(=O)c2ccc(S(=O)(=O)N(C)C)cc2)c1 | 12 | 3.1* | . | -21 | -0.6 | 0.11
COc1cccc(CN2CCN(C(=O)c3cccc4ccccc34)CC2)c1OC | 0 | 0.25 | 0.68 | -8 | -0.32 | -4.5*
